# Reference: PMC7862700, “An all-to-all approach to the identification of sequence-specific readers for epigenetic DNA modifications on cytosine”
# Tests used:
# Assay in all cases: DAPPL (digital affinity profiling via proximity ligation, sequencing); 10 mM Tris-HCl pH 7.5, 50 mM NaCl, 1 mM DTT, 4% glycerol, room temperature, 30 min; GST-TFs on glutathione beads, 16-mer random dsDNA library, 0.1% formaldehyde crosslink after washing; high values mean tight binding
# FLI1 = biological target: T1, FLI1 (Homo sapiens, UniProt Q01543 1-452); conditions: protein: recombinant; tags: N-terminal GST; dsDNA, one strand shown
# T1 sequence: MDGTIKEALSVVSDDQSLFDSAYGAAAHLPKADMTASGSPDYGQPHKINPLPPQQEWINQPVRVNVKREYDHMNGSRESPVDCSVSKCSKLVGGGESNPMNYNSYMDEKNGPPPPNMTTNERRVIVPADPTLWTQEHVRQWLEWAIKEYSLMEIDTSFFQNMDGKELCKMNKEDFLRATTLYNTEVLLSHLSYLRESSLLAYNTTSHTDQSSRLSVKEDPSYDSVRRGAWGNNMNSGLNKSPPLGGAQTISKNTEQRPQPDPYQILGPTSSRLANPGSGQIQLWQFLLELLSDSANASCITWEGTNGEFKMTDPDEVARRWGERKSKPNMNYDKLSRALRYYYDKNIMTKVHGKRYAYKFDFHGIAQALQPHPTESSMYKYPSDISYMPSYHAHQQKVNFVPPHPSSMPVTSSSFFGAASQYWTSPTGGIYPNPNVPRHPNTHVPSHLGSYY
# Summary of the method: (§1)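 GST fusions of human transcription factors were expressed in yeast and captured with glutathione beads. Once given DNA barcodes and pooled alongside a tag-only sample, they were incubated for 30 min at room temperature with 200 nmole of a random double-stranded 16-mer DNA library in Tris/NaCl/DTT/glycerol buffer, then washed, crosslinked (0.1% formaldehyde), proximity-ligated, PCR-amplified and sequenced on an Illumina NextSeq500. The binding signal of each hexamer is its read frequency for a factor divided by its frequency for the tag-only sample.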
# ELK1 = biological target: T2, ELK1 (Homo sapiens, UniProt P19419 1-428); conditions: protein: recombinant; tags: N-terminal GST; dsDNA, one strand shown
# T2 sequence: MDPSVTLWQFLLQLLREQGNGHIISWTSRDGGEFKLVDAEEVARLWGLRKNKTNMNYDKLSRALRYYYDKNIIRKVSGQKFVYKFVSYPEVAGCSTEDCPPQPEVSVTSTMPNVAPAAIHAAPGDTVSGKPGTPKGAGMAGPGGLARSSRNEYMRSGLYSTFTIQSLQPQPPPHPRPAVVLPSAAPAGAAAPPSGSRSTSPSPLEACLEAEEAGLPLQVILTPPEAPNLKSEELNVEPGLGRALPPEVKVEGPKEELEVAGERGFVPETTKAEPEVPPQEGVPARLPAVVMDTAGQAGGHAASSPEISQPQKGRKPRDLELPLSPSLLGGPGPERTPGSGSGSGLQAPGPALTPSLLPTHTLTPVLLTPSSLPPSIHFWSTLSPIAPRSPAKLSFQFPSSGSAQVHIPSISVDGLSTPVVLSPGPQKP
# Summary of the method: as §1
# GABPA = biological target: T3, GABPA (Homo sapiens, UniProt Q06546 1-454); conditions: protein: recombinant; tags: N-terminal GST; dsDNA, one strand shown
# T3 sequence: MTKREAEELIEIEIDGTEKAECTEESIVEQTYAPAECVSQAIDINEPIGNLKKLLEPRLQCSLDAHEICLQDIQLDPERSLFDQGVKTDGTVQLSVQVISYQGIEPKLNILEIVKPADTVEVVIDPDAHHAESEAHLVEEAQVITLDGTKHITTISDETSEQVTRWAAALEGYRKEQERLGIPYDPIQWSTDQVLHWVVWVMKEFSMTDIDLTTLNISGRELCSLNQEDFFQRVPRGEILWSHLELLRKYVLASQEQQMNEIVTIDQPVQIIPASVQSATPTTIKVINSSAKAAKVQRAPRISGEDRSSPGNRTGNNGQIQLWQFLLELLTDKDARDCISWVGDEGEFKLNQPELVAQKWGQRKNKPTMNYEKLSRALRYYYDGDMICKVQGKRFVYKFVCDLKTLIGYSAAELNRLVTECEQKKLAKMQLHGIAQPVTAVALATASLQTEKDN
# Summary of the method: as §1
# ERG = biological target: T4, ERG (Homo sapiens, UniProt P11308 1-479); conditions: protein: recombinant; tags: N-terminal GST; dsDNA, one strand shown
# T4 sequence: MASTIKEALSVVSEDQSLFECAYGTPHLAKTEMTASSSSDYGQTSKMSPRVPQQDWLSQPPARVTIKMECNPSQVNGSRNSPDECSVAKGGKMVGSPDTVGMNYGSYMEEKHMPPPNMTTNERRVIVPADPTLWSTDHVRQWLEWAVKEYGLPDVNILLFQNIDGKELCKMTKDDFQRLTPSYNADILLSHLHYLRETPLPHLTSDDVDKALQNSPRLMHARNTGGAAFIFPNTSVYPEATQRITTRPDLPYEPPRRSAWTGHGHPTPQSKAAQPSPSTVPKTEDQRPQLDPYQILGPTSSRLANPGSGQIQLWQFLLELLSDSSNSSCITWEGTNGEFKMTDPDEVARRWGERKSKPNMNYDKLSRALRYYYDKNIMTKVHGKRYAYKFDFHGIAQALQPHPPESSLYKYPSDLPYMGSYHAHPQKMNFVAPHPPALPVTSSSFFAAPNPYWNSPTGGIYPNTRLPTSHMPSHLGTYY
# Summary of the method: as §1
# ELF1 = ELF1 (Homo sapiens, UniProt P32519 1-619); conditions: protein: recombinant; tags: N-terminal GST; dsDNA, one strand shown
# Summary of the method: as §1
# EHF = biological target: T5, EHF (Homo sapiens, UniProt Q9NZC4 1-300); conditions: protein: recombinant; tags: N-terminal GST; dsDNA, one strand shown
# T5 sequence: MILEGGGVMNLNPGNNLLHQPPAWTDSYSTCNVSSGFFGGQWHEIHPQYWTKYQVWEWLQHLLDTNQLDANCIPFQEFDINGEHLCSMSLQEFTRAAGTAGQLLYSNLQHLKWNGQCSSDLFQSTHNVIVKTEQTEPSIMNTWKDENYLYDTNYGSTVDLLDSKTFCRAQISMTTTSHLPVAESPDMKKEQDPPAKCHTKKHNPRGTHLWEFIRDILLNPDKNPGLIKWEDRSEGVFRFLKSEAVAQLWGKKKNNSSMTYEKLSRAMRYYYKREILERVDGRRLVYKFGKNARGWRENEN
# Summary of the method: as §1
# SPI1 = SPI1 (Homo sapiens, UniProt P17947 1-270); conditions: protein: recombinant; tags: N-terminal GST; dsDNA, one strand shown
# Summary of the method: as §1
# SPIB = SPIB (Homo sapiens, UniProt Q01892 1-262); conditions: protein: recombinant; tags: N-terminal GST; dsDNA, one strand shown
# Summary of the method: as §1
# ELK3 = biological target: T6, ELK3 (Homo sapiens, UniProt P41970 1-407); conditions: protein: recombinant; tags: N-terminal GST; dsDNA, one strand shown
# T6 sequence: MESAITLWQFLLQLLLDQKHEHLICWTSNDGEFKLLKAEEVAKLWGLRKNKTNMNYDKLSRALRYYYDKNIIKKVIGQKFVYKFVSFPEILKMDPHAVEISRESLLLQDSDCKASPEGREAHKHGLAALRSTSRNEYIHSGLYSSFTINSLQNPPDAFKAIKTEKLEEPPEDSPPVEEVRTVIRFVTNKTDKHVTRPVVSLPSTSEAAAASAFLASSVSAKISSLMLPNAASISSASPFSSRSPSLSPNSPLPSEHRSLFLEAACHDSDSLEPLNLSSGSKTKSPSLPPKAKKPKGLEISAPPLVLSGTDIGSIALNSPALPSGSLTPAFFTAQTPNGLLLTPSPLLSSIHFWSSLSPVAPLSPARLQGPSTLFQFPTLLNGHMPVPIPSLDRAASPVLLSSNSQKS
# Summary of the method: as §1
# FEV = biological target: T7, FEV (Homo sapiens, UniProt Q99581 1-238); conditions: protein: recombinant; tags: N-terminal GST; dsDNA, one strand shown
# T7 sequence: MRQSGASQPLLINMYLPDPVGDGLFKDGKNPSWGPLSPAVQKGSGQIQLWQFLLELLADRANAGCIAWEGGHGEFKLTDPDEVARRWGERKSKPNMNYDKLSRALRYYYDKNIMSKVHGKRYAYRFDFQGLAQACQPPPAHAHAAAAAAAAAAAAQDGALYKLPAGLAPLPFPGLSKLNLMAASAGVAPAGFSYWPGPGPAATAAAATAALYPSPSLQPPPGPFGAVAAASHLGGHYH
# Summary of the method: as §1
# ETV5 = ETV5 (Homo sapiens, UniProt P41161 1-510); conditions: protein: recombinant; tags: N-terminal GST; dsDNA, one strand shown
# Summary of the method: as §1
# HSF1 = HSF1 (Homo sapiens, UniProt Q00613 1-529); conditions: protein: recombinant; tags: N-terminal GST; chain copies: 3; dsDNA, one strand shown
# Summary of the method: as §1
# SPIC = biological target: T8, SPIC (Homo sapiens, UniProt Q8N5J4 1-248); conditions: protein: recombinant; tags: N-terminal GST; dsDNA, one strand shown
# T8 sequence: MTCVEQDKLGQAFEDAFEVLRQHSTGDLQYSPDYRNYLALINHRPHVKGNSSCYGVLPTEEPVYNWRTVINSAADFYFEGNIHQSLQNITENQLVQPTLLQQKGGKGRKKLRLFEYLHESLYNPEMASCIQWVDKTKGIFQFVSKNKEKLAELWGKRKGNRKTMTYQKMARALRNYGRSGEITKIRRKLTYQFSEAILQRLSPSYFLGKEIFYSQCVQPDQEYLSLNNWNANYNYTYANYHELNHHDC
# Summary of the method: as §1
# ELF4 = ELF4 (Homo sapiens, UniProt Q99607 1-663); conditions: protein: recombinant; tags: N-terminal GST; dsDNA, one strand shown
# Summary of the method: as §1
# ELK4 = biological target: T9, ELK4 (Homo sapiens, UniProt P28324-2 1-405); conditions: protein: recombinant; tags: N-terminal GST; dsDNA, one strand shown
# T9 sequence: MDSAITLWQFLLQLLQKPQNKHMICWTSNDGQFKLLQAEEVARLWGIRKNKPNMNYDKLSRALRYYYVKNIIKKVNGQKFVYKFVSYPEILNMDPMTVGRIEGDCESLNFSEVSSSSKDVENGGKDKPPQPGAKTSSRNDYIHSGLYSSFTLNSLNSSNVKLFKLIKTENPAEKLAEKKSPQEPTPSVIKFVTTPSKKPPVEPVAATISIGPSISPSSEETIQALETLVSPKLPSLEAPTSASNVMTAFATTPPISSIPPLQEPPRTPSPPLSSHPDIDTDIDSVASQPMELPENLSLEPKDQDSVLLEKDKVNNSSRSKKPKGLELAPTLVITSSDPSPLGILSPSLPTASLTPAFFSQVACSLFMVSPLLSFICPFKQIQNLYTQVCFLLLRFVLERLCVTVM
# Summary of the method: as §1
# ETV2 = biological target: T10, ETV2 (Homo sapiens, UniProt O00321 1-342); conditions: protein: recombinant; tags: N-terminal GST; dsDNA, one strand shown
# T10 sequence: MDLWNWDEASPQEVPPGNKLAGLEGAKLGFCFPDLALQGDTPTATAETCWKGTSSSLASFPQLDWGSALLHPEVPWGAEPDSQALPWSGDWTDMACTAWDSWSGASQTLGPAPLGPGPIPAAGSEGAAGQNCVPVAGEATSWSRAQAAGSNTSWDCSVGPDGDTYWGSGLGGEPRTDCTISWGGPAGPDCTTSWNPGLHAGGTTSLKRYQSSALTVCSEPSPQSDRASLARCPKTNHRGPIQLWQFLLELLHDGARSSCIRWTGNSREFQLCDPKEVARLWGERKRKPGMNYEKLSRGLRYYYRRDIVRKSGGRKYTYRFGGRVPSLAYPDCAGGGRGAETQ
# Summary of the method: as §1
# ELF3 = biological target: T11, ELF3 (Homo sapiens, UniProt P78545 1-371); conditions: protein: recombinant; tags: N-terminal GST; dsDNA, one strand shown
# T11 sequence: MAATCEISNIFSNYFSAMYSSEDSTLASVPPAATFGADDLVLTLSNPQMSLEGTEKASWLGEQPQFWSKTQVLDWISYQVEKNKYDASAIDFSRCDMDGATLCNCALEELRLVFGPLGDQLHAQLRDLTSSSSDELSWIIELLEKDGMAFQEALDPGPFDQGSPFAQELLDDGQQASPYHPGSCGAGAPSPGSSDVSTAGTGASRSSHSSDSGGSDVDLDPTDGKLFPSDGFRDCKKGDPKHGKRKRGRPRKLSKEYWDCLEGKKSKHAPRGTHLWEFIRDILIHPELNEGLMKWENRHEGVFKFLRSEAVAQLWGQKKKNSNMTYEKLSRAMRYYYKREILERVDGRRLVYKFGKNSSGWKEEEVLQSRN
# Summary of the method: as §1
# CRX = CRX (Homo sapiens, UniProt O43186 1-299); conditions: protein: recombinant; tags: N-terminal GST; dsDNA, one strand shown
# Summary of the method: as §1
# ETV1 = ETV1 (Homo sapiens, UniProt P50549 1-477); conditions: protein: recombinant; tags: N-terminal GST; dsDNA, one strand shown
# Summary of the method: as §1
# Sequence of HSF1 (Q00613 whole entry): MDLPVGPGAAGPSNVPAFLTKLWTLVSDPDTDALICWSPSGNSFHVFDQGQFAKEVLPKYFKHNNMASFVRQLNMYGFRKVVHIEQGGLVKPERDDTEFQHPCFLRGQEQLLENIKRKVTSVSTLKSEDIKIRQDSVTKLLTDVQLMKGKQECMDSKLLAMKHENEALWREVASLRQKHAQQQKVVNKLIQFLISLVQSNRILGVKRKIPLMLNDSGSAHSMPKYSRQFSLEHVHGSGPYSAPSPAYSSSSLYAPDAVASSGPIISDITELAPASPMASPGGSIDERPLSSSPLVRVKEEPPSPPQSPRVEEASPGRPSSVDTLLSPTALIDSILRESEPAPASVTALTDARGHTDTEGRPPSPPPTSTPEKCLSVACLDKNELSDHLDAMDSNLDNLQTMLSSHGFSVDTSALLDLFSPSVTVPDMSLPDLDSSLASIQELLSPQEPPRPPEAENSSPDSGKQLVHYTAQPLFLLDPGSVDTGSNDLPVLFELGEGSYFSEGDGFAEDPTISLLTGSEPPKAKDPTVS
# Sequence of ELF4 (Q99607 whole entry): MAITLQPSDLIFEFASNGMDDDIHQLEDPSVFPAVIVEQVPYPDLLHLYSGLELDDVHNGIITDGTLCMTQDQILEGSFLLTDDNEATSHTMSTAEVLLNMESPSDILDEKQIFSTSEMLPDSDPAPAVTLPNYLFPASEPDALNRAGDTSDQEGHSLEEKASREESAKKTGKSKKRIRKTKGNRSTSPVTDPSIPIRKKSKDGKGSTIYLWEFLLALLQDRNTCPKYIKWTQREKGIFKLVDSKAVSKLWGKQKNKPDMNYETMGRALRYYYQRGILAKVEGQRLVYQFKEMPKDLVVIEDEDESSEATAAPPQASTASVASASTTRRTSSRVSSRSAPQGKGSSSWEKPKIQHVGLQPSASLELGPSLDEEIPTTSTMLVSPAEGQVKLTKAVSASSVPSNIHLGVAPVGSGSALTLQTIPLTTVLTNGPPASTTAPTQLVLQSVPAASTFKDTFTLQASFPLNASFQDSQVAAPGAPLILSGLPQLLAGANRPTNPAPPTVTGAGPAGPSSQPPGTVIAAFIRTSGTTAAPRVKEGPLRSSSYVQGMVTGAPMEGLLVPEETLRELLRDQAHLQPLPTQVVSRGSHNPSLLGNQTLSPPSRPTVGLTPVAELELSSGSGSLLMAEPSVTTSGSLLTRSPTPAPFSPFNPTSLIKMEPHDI
# Sequence of SPIB (Q01892 whole entry): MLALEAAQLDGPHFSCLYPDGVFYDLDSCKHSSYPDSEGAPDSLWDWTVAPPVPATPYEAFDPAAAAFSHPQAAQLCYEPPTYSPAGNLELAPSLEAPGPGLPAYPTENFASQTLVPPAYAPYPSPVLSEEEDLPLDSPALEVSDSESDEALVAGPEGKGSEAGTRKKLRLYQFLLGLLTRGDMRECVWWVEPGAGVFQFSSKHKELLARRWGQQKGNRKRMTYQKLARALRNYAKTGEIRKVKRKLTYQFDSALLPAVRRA
# Sequence of CRX (O43186 whole entry): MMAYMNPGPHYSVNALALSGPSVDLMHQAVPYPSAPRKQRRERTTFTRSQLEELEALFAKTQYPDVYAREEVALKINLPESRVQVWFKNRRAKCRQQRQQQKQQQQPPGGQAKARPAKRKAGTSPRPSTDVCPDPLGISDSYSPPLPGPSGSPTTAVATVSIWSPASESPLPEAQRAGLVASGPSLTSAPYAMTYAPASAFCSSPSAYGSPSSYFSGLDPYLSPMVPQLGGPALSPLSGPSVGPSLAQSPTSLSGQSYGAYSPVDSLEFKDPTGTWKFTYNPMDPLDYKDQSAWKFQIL
# Sequence of ETV5 (P41161 whole entry): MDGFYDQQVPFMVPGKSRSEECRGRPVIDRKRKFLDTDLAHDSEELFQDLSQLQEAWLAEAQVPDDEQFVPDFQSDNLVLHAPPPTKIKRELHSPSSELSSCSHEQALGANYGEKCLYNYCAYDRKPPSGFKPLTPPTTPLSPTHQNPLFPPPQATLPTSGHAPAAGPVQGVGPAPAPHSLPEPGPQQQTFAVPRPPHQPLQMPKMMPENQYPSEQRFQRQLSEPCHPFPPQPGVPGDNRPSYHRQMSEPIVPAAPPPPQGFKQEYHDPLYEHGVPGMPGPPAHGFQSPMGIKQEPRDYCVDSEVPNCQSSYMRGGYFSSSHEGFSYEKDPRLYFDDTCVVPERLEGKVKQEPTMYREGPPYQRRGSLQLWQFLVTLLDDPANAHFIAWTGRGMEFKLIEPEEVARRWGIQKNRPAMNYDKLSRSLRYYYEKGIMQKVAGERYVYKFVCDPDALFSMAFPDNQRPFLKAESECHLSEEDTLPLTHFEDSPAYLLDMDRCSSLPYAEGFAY
# Sequence of ETV1 (P50549 whole entry): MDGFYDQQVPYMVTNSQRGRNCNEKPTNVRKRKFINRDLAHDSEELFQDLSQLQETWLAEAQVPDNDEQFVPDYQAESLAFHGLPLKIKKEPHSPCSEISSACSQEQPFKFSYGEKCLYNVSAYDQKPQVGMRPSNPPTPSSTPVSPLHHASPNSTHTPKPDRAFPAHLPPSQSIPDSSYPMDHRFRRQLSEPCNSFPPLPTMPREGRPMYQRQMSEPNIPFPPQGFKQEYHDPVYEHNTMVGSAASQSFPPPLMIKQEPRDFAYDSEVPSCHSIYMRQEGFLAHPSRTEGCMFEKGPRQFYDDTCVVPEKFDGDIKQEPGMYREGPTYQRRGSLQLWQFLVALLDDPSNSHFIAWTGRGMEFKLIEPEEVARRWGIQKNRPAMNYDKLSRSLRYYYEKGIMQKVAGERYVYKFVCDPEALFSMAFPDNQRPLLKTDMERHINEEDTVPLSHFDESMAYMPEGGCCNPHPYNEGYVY
# Sequence of ELF1 (P32519 whole entry): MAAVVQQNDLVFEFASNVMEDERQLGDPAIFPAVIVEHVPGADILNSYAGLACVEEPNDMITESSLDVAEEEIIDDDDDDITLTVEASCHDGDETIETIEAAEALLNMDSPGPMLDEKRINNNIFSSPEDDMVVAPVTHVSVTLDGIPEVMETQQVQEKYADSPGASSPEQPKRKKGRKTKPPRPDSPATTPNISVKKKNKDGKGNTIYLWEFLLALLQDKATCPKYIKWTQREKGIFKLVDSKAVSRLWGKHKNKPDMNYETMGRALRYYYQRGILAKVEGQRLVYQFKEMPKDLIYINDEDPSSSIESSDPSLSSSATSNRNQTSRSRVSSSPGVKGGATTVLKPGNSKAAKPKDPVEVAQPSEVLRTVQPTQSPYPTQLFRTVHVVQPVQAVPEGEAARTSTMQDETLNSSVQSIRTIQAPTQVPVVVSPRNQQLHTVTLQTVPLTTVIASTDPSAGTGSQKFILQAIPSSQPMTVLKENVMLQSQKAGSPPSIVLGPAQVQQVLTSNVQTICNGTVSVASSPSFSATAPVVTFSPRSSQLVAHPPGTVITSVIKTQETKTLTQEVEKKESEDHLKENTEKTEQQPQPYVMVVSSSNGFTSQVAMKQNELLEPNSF
sequence,measurement,setting,value
AAATGG,binding signal,FLI1,"1.52 fold enrichment (6-mer frequency, TF over GST control)"
same,binding signal,ELK1,"1.42 fold enrichment (6-mer frequency, TF over GST control)"
same,binding signal,GABPA,"1.49 fold enrichment (6-mer frequency, TF over GST control)"
same,binding signal,ERG,"1.56 fold enrichment (6-mer frequency, TF over GST control)"
same,binding signal,ELF1,"1.49 fold enrichment (6-mer frequency, TF over GST control)"
same,binding signal,EHF,"1.55 fold enrichment (6-mer frequency, TF over GST control)"
same,binding signal,SPI1,"1.59 fold enrichment (6-mer frequency, TF over GST control)"
same,binding signal,SPIB,"1.43 fold enrichment (6-mer frequency, TF over GST control)"
same,binding signal,ELK3,"1.47 fold enrichment (6-mer frequency, TF over GST control)"
same,binding signal,FEV,"1.42 fold enrichment (6-mer frequency, TF over GST control)"
same,binding signal,ETV5,"1.56 fold enrichment (6-mer frequency, TF over GST control)"
same,binding signal,HSF1,"1.27 fold enrichment (6-mer frequency, TF over GST control)"
same,binding signal,SPIC,"1.51 fold enrichment (6-mer frequency, TF over GST control)"
same,binding signal,ELF4,"1.49 fold enrichment (6-mer frequency, TF over GST control)"
same,binding signal,ELK4,"1.5 fold enrichment (6-mer frequency, TF over GST control)"
same,binding signal,ETV2,"1.47 fold enrichment (6-mer frequency, TF over GST control)"
same,binding signal,ELF3,"1.48 fold enrichment (6-mer frequency, TF over GST control)"
same,binding signal,CRX,"1.22 fold enrichment (6-mer frequency, TF over GST control)"
same,binding signal,ETV1,"1.5 fold enrichment (6-mer frequency, TF over GST control)"
